“And” between values parts separate entries of the source, which are not always exact repeats. Equal values may be shown once. In all, about 360,000 compounds went through this assay and about 1,600 (0.44%) were called active.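 How the source made its calls: active means every replicate showing at least 50% inhibition; inconclusive means mean inhibition at least 50% but not in every replicate; inactive means the rest.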 The entries come from a sample that favours actives as a whole. Where a structure was tested more than once in an assay, its records may differ in their call.

The target in this assay is DNA repair protein RAD52 homolog (Homo sapiens) (UniProt P43351). As to the kind of experiment: blockers of RAD52 strand annealing activity – biochemical, FRET, single point, set 2, primary screen (AID 651710). To be noted: recombinant RAD52 DNA annealing, FRET fluorescence; at 18.7 µM; stronger effect = higher value.
DNA repair protein RAD52 homolog (Homo sapiens), sequence (P43351 whole entry, looked up): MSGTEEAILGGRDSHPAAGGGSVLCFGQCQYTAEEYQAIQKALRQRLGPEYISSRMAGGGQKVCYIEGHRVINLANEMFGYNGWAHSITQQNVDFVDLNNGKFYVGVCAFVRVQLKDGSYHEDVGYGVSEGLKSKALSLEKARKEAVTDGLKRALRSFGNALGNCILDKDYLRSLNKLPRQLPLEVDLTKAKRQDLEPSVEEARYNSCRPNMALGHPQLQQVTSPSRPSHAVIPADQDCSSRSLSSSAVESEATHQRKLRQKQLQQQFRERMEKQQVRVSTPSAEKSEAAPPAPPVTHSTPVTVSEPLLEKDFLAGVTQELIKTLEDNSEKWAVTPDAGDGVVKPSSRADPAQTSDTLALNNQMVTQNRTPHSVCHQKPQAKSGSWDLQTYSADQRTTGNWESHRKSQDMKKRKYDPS
For orientation: inhibition means the change of the read-out against control, counted positive when it falls. With `CC(C)NC(=O)N(C)C[C@H]1OCCCC[C@H](C)Oc2ccc(NC(=O)CCC(F)(F)F)cc2C(=O)N([C@@H](C)CO)C[C@@H]1C`, the inhibition was -0.514% (inactive).
The same measure for `Cc1cc(C)n(-c2nnc(N3CCN(c4ccccc4)CC3)nn2)n1`: -6.3% (inactive).
`Cc1ccc(C(=O)N/C(=C/c2ccc(-c3cccc([N+](=O)[O-])c3)o2)C(=O)NCCCN(C)C)cc1`: the inhibition is 65.9% (active).
The same measure for `C#Cc1cc(N2CCN(C(=O)c3ccoc3)CC2)n2nc(-c3cccc(Cl)c3)cc2n1`: 10.8% (inactive); for `COc1ccc(CN(C)C[C@@H]2OCCCC[C@@H](C)Oc3ccc(NS(=O)(=O)c4ccc(C)cc4)cc3C(=O)N([C@@H](C)CO)C[C@H]2C)cc1`: 21% (inactive); for `C[C@H](CO)N1C[C@H](C)[C@H](CN(C)C(=O)Nc2ccc(C(F)(F)F)cc2)Oc2ccc(NS(C)(=O)=O)cc2CC1=O`: -1.01% (inactive).
In the case of `O=C(C1CCCC1)N1[C@H](CO)[C@@H](c2ccccc2)C12CN(CCC(F)(F)F)C2`, the inhibition was 6.31% (inactive).
Take `C[C@H](NC(=O)C[C@@H]1C=C[C@H](NC(=O)CN2CCOCC2)[C@H](CO)O1)c1ccccc1`: the inhibition was 3.29% (inactive).
Regarding `CC(C)NC(=O)N(C)C[C@H]1Oc2ccc(N(C)C)cc2C(=O)N([C@@H](C)CO)C[C@H]1C`, the inhibition is -18.9% (inactive).
Regarding `CCN(CC)CCOc1ccc2c(c1)C(=NNC(=O)c1ccccn1)c1cc(OCCN(CC)CC)ccc1-2`, the inhibition is 108% (active).
Under `Cc1noc(C)c1NC(=O)Nc1cccc2c1O[C@@H](CN(C)C(=O)Nc1ccc(C(F)(F)F)cc1)[C@@H](C)CN([C@@H](C)CO)C2=O` stands -2.22% (inactive); under `O=C(N[C@H]1CC[C@@H](CCNS(=O)(=O)c2ccccc2)O[C@@H]1CO)c1cnccn1`, -13.2% (inactive).
For `Cc1nc(N=C(N)N)nc2c(C)cccc12`, the inhibition is 81.9% (active).
In the case of `CC(=O)Nc1ccc(Nc2c3ccccc3nc3ccccc23)cc1`, the inhibition is 91.2% (active).
As for `CO[C@@H]1CN(C)C(=O)c2cc(NC(=O)NC(C)C)ccc2OC[C@@H](C)N(CC2CC2)C[C@@H]1C`, the inhibition was -2.47% (inactive).
Regarding `O=C(C[C@@H]1C=C[C@@H](NC(=O)C2CCC2)[C@H](CO)O1)NCC1CC1`, the inhibition was -2.1% (inactive).
As to `CC(=O)N(C)C[C@H]1Oc2ncc(C#CC3(O)CCCC3)cc2C(=O)N([C@@H](C)CO)C[C@@H]1C`, the inhibition is 9.64% (inactive).
With `COc1ccc2c3c(n(C)c2c1)[C@H](CO)N(S(=O)(=O)c1ccc(C)cc1)CC31CCN(C(=O)c2ccccn2)CC1`, the inhibition is 21.8% (inactive).
For the compound `O=C(Cc1ccccn1)N[C@@H]1CC[C@H](CCn2cc(-c3ccc(F)cc3)nn2)O[C@@H]1CO`, the inhibition is -0.234% (inactive).
Consider `C[C@H](CO)N1C[C@H](C)[C@@H](CN(C)S(C)(=O)=O)OCCCC[C@H](C)Oc2ccc(NC(=O)Nc3ccc(C(F)(F)F)cc3)cc2C1=O`, for which the inhibition is 9.95% (inactive).
`CN(C)CC(=O)Nc1ccc2c(c1)[C@@H]1C[C@H](CC(=O)NCc3ccc(-c4ccccc4)cc3)O[C@@H](CO)[C@@H]1O2`: the inhibition was 43.1% (inactive).
Take `C[C@H]1CN([C@@H](C)CO)C(=O)Cc2cc(NC(=O)CCCN(C)C)ccc2O[C@@H]1CN(C)Cc1ccc(-c2ccccc2)cc1`: the inhibition was 48.7% (inactive).
For `COc1cccc(CNc2nc(NCc3cccs3)nc3ccsc23)c1`, the inhibition is 63.7% (active).
Regarding `Cn1cnc(S(=O)(=O)N2CCCCN3[C@H](CO)[C@@H](c4ccc(-c5ccc(F)cc5)cc4)[C@@H]3C2)c1`, the inhibition is -27.5% (inactive).
Regarding `CCN(CC)CCC(c1ccc2c(c1)OCO2)c1c(OC)cc(OC)c2c(-c3ccccc3)cc(=O)oc12` (stereo unspecified), the inhibition was 54.9% (active).
Take `O=C1CN(S(=O)(=O)c2ccccc2)C[C@H]2[C@H](c3ccc(C4=CCCC4)cc3)[C@@H](CO)N12`: the inhibition was -19.1% (inactive).
Under `C[C@@H]1CN([C@H](C)CO)C(=O)Cc2cc(N(C)C)ccc2O[C@H]1CN(C)S(C)(=O)=O` stands -4.07% (inactive); under `CCN(CC)CCNC(=O)c1ccc(NC(=O)c2c(F)cccc2Cl)cc1`, -8.76% (inactive).
Under `O=C(C[C@H]1C=C[C@@H](NC(=O)C2CC2)[C@H](CO)O1)NCC1CC1` stands 2.9% (inactive); under `O=C(C1CCCC1)N1CCCCN2[C@@H](CO)[C@H](c3ccc(-c4cccc(F)c4)cc3)[C@@H]2C1`, 44.8% (inactive).
`COc1ccc(S(=O)(=O)N(C)CC(=O)N2CCCC2)cc1`: the inhibition was -9.04% (inactive).
`CCN(CC)C(=O)CC(c1ccc2c(c1)OCO2)c1c(OC)cc(OC)c2c(-c3ccccc3)cc(=O)oc12` (stereo unspecified): the inhibition is -104% (inactive).
Under `O=C(CN1CCOCC1)N1CC(=O)N2[C@H](C1)[C@H](c1ccc(/C=C/c3ccccc3)cc1)[C@@H]2CO` stands -3.93% (inactive); under `C[C@H](CO)N1C[C@H](C)[C@@H](CN(C)Cc2ccc(Cl)c(Cl)c2)Oc2ccc(NC(=O)Cn3cnnn3)cc2CC1=O`, 5.4% (inactive).
Consider `O=C(CCC(=O)Nc1ccccc1)N/N=C/c1ccccc1F`, for which the inhibition is -7.35% (inactive).
Regarding `C[C@@H]1CN([C@H](C)CO)C(=O)c2cc(NS(=O)(=O)c3ccc(Cl)cc3)ccc2O[C@@H](C)CCCCO[C@H]1CN(C)Cc1ccccc1`, the inhibition was 64.2% (active).
The same measure for `C[C@H]1CN([C@@H](C)CO)C(=O)c2cc(NC(=O)CCC(F)(F)F)ccc2O[C@H]1CN(C)Cc1ccc(C(=O)O)cc1`: -6.5% (inactive); for `Cc1cccc(NC(=S)NC23CN4CN(CN(C4)C2)C3)c1`: 82.8% (active); for `O=C(c1ccccc1)N1CCN(c2cc(-c3ccccc3)nc3cc(-c4cccc(Cl)c4)nn23)CC1`: -9.17% (inactive).
Consider `C[C@H]1CN([C@@H](C)CO)C(=O)CCCn2nncc2CO[C@@H]1CN(C)C(=O)Nc1ccc(N2CCN(C)CC2)cc1`, for which the inhibition is 60.1% (active) and 24.7% (inactive).
In the case of `COc1ccccc1S(=O)(=O)N(C)C[C@H]1Oc2cc(C#CCC3CCCC3)ccc2S(=O)(=O)N([C@@H](C)CO)C[C@H]1C`, the inhibition was 9.21% (inactive).
In the case of `Cc1noc(C)c1S(=O)(=O)Nc1cccc2c1O[C@@H](CN(C)S(=O)(=O)c1cn(C)cn1)[C@@H](C)CN([C@H](C)CO)C2=O`, the inhibition was -26.9% (inactive).
Take `O=C([C@@H]1[C@@H](CO)[C@@H]2Cn3c(ccc(-c4ccccc4)c3=O)[C@H]1N2CCC(F)(F)F)N1CCCCC1`: the inhibition was 9.81% (inactive).
With `CO[C@H](CN(C)S(=O)(=O)c1ccc(C)cc1)[C@@H](C)CN(Cc1ccccc1Cl)[C@@H](C)CO`, the inhibition was -2.08% (inactive).
As for `C[C@H](CO)N1C[C@H](C)[C@H](CN(C)S(=O)(=O)c2cn(C)cn2)Oc2c(NC(=O)c3ccc(-c4nccs4)cc3)cccc2C1=O`, the inhibition was 7.43% (inactive).
With `N#C[C@@H]1[C@H](c2ccccc2C2=CCCCC2)[C@@H](CO)N1S(=O)(=O)c1cccc(F)c1`, the inhibition was -3.37% (inactive).
